Results filed as inconclusive are left out. Activity calls are given as the source filed them. Unless noted, the call rests on the fitted dose curve; in most records, active means well fitted curve in the direction sought with a large enough effect in the repeat runs; inconclusive means weak or mixed curves; inactive means no such curve, though single readings can be large; an effect the other way counts as inactive or inconclusive.
Key:
[1] = qHTS assay for small molecules that induce genotoxicity in human embryonic kidney cells expressing luciferase-tagged ATAD5 (AID 651632); further: nearly all actives have a fitted effect of over 15% in size
Procedure, shortened: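 HEK293T cells carrying a luciferase reporter tagged to ATAD5 were exposed to compound or DMSO vehicle for 16 hr at 37C, 5% CO2. Amplite was added, and after 30 min at room temperature luciferase activity was read as a marker of ATAD5 induction.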

[2] = qHTS assay for small molecule disruptors of the mitochondrial membrane potential (AID 720635); further: potency means the concentration at half of the fitted maximal effect
Procedure, shortened: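 Mitochondrial membrane potential tracked with Mito-MPS dye, red aggregates (ex 540/em 590 nm) against green monomers (ex 490/em 535 nm). Compound treatment 1 hr at 37C, dye 30 min in HepG2.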

[3] = qHTS assay to test for compound auto fluorescence at 590 nm (red) in HepG2 cells (AID 720674)
Procedure, shortened: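 Red autofluorescence (Ex/Em 540/590 nm, Rose Bengal sodium equivalents) was measured in HepG2 cells, 2,000 per well in MEM plus 10% FBS, plated overnight at 37 C. Readings were taken 1 hr after adding 23 nL compound or DMSO, at 37 C and 5% CO2.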

[4] = qHTS assay to test for compound auto fluorescence at 535 nm (green) in HepG2 cells (AID 720675)
[5] = qHTS assay to test for compound auto fluorescence at 460 nm (blue) in HEK293 cells (AID 720678)
Procedure, shortened: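 HEK293 cells (2,000/well, medium with 10% dialyzed FBS) attached 4-5 hr, then exposed to compound overnight at 37C, 5% CO2. Blue fluorescence read at 405/460 nm, with triamterene as reference fluorophore.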

[6] = qHTS assay to test for compound auto fluorescence at 590 nm (red) in HEK293 cells (AID 720679)
Procedure, shortened: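 HEK293 cells (2,000/well, 10% dialyzed FBS) attached 4-5 hr, then dosed with compound or DMSO and incubated overnight at 37C, 5% CO2. Red fluorescence read at 540/590 nm, Rose Bengal sodium as reference fluorophore.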

[7] = qHTS assay to test for compound auto fluorescence at 535 nm (green) in HEK293 cells (AID 720680)
[8] = qHTS assay to test for compound auto fluorescence at 460 nm (blue) in HEK293 cell free culture (AID 720681)
Procedure, shortened: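 Blue fluorescence (Ex 405/Em 460 nm, triamterene-equivalent) was read immediately after pin transfer of compound or DMSO into medium (DMEM, 10% FBS) without cells.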

[9] = qHTS assay to test for compound auto fluorescence at 590 nm (red) in HEK293 cell free culture (AID 720683)
Procedure, shortened: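 Red-channel autofluorescence of compounds in culture medium (DMEM, 10% FBS), no cells, measured at 540/590 nm. Rose Bengal sodium is the reference fluorophore for equivalence.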

[10] = qHTS assay to test for compound auto fluorescence at 590 nm (red) in HepG2 cell free culture (AID 720684)
Procedure, shortened: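 Steps: dispense MEM/10% FBS medium, no cells; pin compound or DMSO vehicle; read red channel, Ex/Em 540/590 nm. Output given as Rose Bengal sodium equivalents.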

[11] = qHTS assay to test for compound auto fluorescence at 460 nm (blue) in HepG2 cell free culture (AID 720685)
Procedure, shortened: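 Compound (23 nL) or DMSO pinned into cell-free MEM with 10% FBS; blue fluorescence read at 405/460 nm excitation/emission, expressed as auto-fluorescence equivalency to triamterene.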

[12] = qHTS assay to test for compound auto fluorescence at 535 nm (green) in HepG2 cell free culture (AID 720686)
[13] = qHTS assay to test for compound auto fluorescence at 460 nm (blue) in HepG2 cells (AID 720687)
Procedure, shortened: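 Blue-channel autofluorescence (Ex/Em 405/460 nm, triamterene-equivalent) was measured after 1 hr compound exposure at 37 C, 5% CO2. Cells were HepG2, plated overnight at 37 C in MEM plus 10% FBS.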

[14] = target: Glucocorticoid receptor (Homo sapiens) (UniProt P04150); assay: qHTS assay to identify small molecule agonists of the glucocorticoid receptor (GR) signaling pathway (AID 720691; active means well fitted activation curve with a large enough effect in the signal ratio in the repeat runs, not every such curve was filed as active; the % refers to the signal ratio)
Chain of Glucocorticoid receptor (Homo sapiens) (P04150 whole entry, looked up): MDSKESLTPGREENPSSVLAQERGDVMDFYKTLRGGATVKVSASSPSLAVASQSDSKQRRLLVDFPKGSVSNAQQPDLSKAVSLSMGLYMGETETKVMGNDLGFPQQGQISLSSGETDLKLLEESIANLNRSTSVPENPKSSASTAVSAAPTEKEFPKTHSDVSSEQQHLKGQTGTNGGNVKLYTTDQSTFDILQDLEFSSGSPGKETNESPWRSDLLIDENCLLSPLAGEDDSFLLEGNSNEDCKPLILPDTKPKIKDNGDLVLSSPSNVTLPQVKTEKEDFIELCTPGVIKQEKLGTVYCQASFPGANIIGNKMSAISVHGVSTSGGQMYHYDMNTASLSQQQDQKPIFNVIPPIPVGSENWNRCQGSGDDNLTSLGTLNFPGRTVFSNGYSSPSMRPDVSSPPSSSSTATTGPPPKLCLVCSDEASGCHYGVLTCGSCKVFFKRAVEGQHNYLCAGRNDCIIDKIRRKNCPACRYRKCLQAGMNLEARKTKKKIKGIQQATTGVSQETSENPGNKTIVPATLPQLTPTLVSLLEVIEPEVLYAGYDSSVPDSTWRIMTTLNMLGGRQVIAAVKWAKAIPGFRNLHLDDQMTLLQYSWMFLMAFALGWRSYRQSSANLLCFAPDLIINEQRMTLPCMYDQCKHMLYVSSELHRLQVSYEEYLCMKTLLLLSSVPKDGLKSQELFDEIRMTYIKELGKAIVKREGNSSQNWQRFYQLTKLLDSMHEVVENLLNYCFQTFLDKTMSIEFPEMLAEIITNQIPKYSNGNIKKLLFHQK
Procedure, shortened: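 GR-bla HeLa cells (beta-lactamase reporter under glucocorticoid response element) were plated 4 h at 37 C/5% CO2, given compounds in DMSO, and incubated 18 h at 37 C. LiveBLAzer B/G FRET substrate was added for 2 h at room temperature, then fluorescence intensity read.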

[15] = qHTS assay to identify small molecule antagonists of the glucocorticoid receptor (GR) signaling pathway - cell viability counter screen (AID 720693); further: nearly all actives have a fitted effect of over 55% in size
[16] = qHTS assay for identifying genotoxic compounds that show differential cytotoxicity against isogenic chicken DT40 cell lines with known DNA damage response pathways - wild type cell line (AID 743012); further: potency means the concentration at half of the fitted maximal effect; nearly all actives have a fitted effect of over 60% in size
Procedure, shortened: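 Parental DNA repair-proficient DT40 cells, 300 per well, were pre-incubated ~0.5 h at 37 C/5% CO2, pin-dosed with compounds in DMSO, then incubated 40 h. Viability was read as CellTiter-Glo luminescence after 30 min at room temperature.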

[17] = qHTS assay for identifying genotoxic compounds that show differential cytotoxicity against isogenic chicken DT40 cell lines with known DNA damage response pathways - Rev3 mutant cell line (AID 743014); further: potency means the concentration at half of the fitted maximal effect; nearly all actives have a fitted effect of over 55% in size
[18] = qHTS assay for identifying genotoxic compounds that show differential cytotoxicity against isogenic chicken DT40 cell lines with known DNA damage response pathways - Rad54/Ku70 mutant cell line (AID 743015); further: potency means the concentration at half of the fitted maximal effect; nearly all actives have a fitted effect of over 60% in size
[19] = target: Androgen receptor (Homo sapiens) (UniProt P10275); assay: qHTS assay to identify small molecule agonists of the androgen receptor (AR) signaling pathway using the MDA cell line (AID 743040; further: nearly all actives have a fitted effect of over 20% in size)
Chain of Androgen receptor (Homo sapiens) (P10275 whole entry, looked up): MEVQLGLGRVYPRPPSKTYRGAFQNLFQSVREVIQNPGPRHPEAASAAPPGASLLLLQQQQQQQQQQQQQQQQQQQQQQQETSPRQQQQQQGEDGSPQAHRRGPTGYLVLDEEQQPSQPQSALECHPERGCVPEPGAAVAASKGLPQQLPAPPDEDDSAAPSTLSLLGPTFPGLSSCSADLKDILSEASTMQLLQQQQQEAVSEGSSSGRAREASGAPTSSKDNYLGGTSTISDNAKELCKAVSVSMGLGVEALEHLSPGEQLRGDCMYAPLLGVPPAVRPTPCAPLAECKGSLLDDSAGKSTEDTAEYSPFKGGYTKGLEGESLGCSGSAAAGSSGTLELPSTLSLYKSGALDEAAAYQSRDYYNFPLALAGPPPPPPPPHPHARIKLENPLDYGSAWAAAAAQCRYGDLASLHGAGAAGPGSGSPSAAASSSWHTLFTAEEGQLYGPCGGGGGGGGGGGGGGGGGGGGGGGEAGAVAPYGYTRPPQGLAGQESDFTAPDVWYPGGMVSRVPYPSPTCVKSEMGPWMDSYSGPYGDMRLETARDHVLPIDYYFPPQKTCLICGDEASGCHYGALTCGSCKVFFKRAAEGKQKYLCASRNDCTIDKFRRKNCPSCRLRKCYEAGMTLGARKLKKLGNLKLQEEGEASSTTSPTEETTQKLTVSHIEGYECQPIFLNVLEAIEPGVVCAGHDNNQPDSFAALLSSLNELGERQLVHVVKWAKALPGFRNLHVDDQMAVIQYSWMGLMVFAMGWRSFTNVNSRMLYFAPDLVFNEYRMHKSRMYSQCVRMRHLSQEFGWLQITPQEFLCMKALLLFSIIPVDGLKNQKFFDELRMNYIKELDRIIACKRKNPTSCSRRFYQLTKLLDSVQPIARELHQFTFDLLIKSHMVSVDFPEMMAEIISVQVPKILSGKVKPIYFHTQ
Procedure, shortened: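 Cells plated, 5 h at 37C/0% CO2; compound or DMSO pinned; 16 h at 37C; ONE-Glo added; luminescence measured after 30 min at room temperature. Reporter line: MDA-kb2 with MMTV-luciferase responsive to AR and GR.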

[20] = qHTS assay to identify small molecule antagonists of the thyroid receptor (TR) signaling pathway - cell viability counter screen (AID 743064); further: potency means the concentration at half of the fitted maximal effect; nearly all actives have a fitted effect of over 50% in size
Procedure, shortened: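 In rat pituitary GH3.TRE-Luc reporter cells co-exposed to compound and 1 nM T3 for 23.5 h, cytotoxicity was assessed with CellTiter-Fluor in the same wells, read by fluorescence.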

[21] = qHTS assay to identify small molecule antagonists of the thyroid receptor (TR) signaling pathway (AID 743065); further: potency means the concentration at half of the fitted maximal effect; nearly all actives have a fitted effect of over 55% in size
Procedure, shortened: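 Antagonism measured as loss of luciferase signal in GH3 cells stably carrying a TRE-luciferase reporter, co-treated with compound and T3 (1 nM final) for 23.5 h at 37 C. Viability was read in the same well by CellTiter-Fluor.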

[22] = target: Estrogen receptor (Homo sapiens) (UniProt P03372); assay: qHTS assay to identify small molecule agonists of the estrogen receptor alpha (ER-alpha) signaling pathway (AID 743075; calls by dose curve;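 further: HEK293 GripTite cells with ER-alpha and UAS-driven beta-lactamase reporter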)
Chain of Estrogen receptor (Homo sapiens) (P03372 whole entry, looked up): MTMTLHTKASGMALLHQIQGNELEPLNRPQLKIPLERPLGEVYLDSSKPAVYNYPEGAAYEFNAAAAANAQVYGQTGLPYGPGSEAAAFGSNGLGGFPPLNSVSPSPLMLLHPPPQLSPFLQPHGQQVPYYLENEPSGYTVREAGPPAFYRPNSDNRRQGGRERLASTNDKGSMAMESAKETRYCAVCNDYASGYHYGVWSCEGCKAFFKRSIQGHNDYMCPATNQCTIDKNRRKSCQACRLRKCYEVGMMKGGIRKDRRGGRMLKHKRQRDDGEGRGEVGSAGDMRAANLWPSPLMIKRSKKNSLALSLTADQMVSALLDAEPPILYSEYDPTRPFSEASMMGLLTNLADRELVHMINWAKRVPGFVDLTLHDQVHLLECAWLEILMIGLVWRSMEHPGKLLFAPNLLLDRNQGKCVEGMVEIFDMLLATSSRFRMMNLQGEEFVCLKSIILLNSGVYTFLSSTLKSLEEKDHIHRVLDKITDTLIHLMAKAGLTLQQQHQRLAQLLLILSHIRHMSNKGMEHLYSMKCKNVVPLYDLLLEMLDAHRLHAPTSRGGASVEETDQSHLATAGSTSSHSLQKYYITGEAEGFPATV

[23] = qHTS assay to identify small molecule antagonists of the estrogen receptor alpha (ER-alpha) signaling pathway using the BG1 cell line - cell viability counter screen (AID 743081);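 further: compound given together with 17beta-estradiol as the ER stimulus; series mostly up to about 70 µM; nearly all actives have a fitted effect of over 45% in size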
[24] = target: Aromatase (Homo sapiens) (UniProt P11511); assay: qHTS assay to identify aromatase inhibitors (AID 743083); further: potency means the concentration at half of the fitted maximal effect; nearly all actives have a fitted effect of over 55% in size
Chain of Aromatase (Homo sapiens) (P11511 whole entry, looked up): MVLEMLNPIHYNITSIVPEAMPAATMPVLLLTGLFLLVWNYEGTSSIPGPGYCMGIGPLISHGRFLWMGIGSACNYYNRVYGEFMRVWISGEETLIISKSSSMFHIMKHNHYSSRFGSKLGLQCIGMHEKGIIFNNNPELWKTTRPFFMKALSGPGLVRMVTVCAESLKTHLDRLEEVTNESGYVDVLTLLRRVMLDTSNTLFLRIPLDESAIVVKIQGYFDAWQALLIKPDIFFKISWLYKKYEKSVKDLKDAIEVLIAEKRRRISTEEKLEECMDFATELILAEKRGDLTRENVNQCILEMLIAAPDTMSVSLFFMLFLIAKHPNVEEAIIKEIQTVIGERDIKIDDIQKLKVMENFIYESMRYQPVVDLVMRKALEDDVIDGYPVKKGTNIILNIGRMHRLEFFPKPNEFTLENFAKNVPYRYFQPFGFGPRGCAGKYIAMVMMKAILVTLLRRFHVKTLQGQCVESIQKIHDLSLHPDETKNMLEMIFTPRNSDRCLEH

[25] = qHTS assay to identify aromatase inhibitors - cell viability counter screen (AID 743084)

Measured: Potency

O=c1c2ccccc2[se]n1-c1ccccc1
inactive: [1] | [3] | [4] | [5] | [6] | [7] | [8] | [9] | [10] | [11] | [12] | [13] | [14] | [15] | [19] | [22] | [23]
active: [2] 22.1 µM | [16] 5.31 µM | [17] 8.41 µM | [18] 6.68 µM | [20] 23.7 µM | [21] 23.7 µM | [24] 29.8 µM | [25] 26.6 µM
